These results are taken from PubChem BioAssay.

Assay [1] in a line: antimalarial activity against Dd2 strain (AID 2302;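 active = growth inhibition above 50% at the single 2 µM test dose, taken to imply half-maximal potency below 2 µM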;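 also: 0% = DMSO untreated growth and 100% = chloroquine plus artemisinin killed control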). Particulars: P. falciparum Dd2 in RBCs, LDH growth readout, 72 h; at 2 µM; active compounds read high.
The nature of assay [2]: HepG2 cytotoxicity, primary screen, cytotoxicity control for P. falciparum antimalarial project, cell-based, ATP luminescence (AID 2303;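 active = inhibition above 50%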;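 also: 0% = DMSO wells and 100% = digitonin-killed cells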). Conditions: HepG2 viability, 24-48 h, at 10 µM, active compounds read high.
For assay [3], the target named is L-lactate dehydrogenase (Plasmodium falciparum (isolate CDC / Honduras)) (UniProt Q27743). The experiment in a line: PfLDH activity inhibition – cell lysate, 3D7 strain, counter-screen for P. falciparum growth inhibition project (AID 2304).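 Also: 0% = vehicle and 100% = reference inhibitor.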 Conditions: P. falciparum 3D7 crude extract, LDH APAD/NBT absorbance; at 2 µM; active compounds read high. (A counterscreen serves to expose hits that act by an unwanted route or on another target.)

Assay [4] in a line: inhibition of 3D7 malaria parasite growth – strain 3D7 (AID 2306).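 Also: 0% = DMSO wells and 100% = chloroquine plus artemisinin control wells.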 Conditions: P. falciparum 3D7 erythrocytic growth, LDH absorbance, 72 h; at 2 µM; active compounds read high.
Assay [5] deals with Calcium-dependent protein kinase 1 (Plasmodium falciparum (isolate 3D7)) (UniProt P62344). The experiment in a line: PfCDPK1 kinase inhibitors, biochemical, TCAMS library (AID 1159585; cut-off not given, nearly all actives have IC50 up to about 0.98 µM;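 also: inhibitors leave more ATP so luminescence rises with inhibition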). Particulars: recombinant PfCDPK1, Kinase-Glo ATP depletion luminescence.
Assay [6] has as its target Plasmodium falciparum protein kinase 6 (PK6, PF3D7_1337100) (UniProt Q8IDW1). In words: PfPK6 kinase inhibitors, biochemical, TCAMS library (AID 1159586). Particulars: recombinant PfPK6, Kinase-Glo ATP depletion luminescence. On the technique in general: Kinase-Glo measures the ATP left after a reaction by luminescence.
For assay [7], the target named is Protein kinase 7 (PK7), Plasmodium falciparum 3D7 (PF3D7_0213400) (UniProt Q7YTF7). The experiment in a line: inhibition of Plasmodium PK7 catalytic activity – biochemical, TCAMS antimalarial set, Kinase-Glo luminescence (AID 1159587). Conditions: recombinant PfPK7, Kinase-Glo ATP depletion luminescence.
The target of assay [8] is Calcium-dependent protein kinase 4 (Plasmodium falciparum (isolate 3D7)) (UniProt Q8IBS5). In words: PfCDPK4 kinase inhibitors, biochemical, TCAMS library (AID 1159588; cut-off not given, nearly all actives have IC50 up to about 0.91 µM). Particulars: recombinant PfCDPK4, Kinase-Glo ATP depletion luminescence.

Values without a mark were called inactive. For some assays here: Entries with a potency or affinity are not part of this list. The source made the active and inactive calls. Unless noted, no rule for the calls is given here.

Chain of Calcium-dependent protein kinase 1 (Plasmodium falciparum (isolate 3D7)) (P62344 whole entry, looked up): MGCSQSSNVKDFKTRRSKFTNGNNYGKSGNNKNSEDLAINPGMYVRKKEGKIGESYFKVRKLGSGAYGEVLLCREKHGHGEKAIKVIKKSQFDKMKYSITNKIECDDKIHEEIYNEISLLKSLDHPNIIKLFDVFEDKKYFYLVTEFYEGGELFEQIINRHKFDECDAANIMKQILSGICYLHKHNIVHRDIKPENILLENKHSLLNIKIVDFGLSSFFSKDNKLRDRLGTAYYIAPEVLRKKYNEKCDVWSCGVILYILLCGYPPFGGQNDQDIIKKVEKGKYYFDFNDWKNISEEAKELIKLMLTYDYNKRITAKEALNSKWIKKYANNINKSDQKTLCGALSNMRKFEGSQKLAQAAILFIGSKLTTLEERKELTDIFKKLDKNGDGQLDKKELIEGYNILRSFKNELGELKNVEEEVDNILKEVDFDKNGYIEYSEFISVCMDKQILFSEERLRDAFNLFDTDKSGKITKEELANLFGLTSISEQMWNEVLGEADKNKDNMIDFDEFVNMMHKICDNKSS
Chain of Protein kinase 7 (PK7), Plasmodium falciparum 3D7 (PF3D7_0213400) (Q7YTF7 1-343): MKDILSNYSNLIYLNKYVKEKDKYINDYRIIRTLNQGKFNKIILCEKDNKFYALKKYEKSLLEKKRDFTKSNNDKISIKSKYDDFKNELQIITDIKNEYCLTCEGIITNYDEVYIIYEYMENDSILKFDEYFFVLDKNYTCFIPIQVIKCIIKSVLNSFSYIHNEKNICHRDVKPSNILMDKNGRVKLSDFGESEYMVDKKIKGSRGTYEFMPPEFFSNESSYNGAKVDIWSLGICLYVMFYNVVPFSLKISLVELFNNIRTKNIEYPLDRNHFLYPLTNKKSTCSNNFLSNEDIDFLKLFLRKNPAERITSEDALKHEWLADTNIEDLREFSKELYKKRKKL
Chain of L-lactate dehydrogenase (Plasmodium falciparum (isolate CDC / Honduras)) (Q27743 whole entry, looked up): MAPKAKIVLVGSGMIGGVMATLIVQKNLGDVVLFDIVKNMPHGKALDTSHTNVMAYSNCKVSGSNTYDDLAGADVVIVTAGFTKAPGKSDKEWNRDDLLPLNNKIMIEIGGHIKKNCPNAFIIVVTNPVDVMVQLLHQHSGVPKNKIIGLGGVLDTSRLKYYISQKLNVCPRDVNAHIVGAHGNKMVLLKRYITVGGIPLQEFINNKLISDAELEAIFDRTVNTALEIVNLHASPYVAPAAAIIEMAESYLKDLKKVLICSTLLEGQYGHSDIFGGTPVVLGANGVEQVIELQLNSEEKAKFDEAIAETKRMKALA
Chain of Calcium-dependent protein kinase 4 (Plasmodium falciparum (isolate 3D7)) (Q8IBS5 whole entry, looked up): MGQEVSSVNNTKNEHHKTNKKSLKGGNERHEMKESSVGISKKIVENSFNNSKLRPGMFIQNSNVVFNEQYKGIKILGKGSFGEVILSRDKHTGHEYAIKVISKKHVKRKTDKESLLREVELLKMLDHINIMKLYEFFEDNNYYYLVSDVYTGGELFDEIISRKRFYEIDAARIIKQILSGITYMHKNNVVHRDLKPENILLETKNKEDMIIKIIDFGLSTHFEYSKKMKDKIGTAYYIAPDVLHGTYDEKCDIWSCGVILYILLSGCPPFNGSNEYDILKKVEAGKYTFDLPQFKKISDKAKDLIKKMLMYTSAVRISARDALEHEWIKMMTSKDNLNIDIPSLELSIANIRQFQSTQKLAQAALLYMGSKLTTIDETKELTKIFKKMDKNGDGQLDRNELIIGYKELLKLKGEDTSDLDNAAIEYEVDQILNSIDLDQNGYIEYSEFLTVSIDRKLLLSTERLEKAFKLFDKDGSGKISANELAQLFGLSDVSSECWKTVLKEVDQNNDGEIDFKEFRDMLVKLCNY
Chain of Plasmodium falciparum protein kinase 6 (PK6, PF3D7_1337100) (Q8IDW1 1-305): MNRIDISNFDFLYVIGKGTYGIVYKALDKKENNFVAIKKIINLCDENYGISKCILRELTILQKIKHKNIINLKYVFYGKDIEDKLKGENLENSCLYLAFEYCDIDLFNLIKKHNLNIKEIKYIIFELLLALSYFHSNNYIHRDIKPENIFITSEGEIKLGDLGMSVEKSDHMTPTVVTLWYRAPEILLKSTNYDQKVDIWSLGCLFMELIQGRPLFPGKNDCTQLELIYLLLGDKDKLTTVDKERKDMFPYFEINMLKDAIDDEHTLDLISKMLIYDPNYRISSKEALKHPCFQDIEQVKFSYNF

Turning to `Cc1cccc2[nH]c(-c3ccc(-c4ccc(CN5CCOCC5)cc4)cc3)nc12`, the growth inhibition in assay [1] is 86% (active); in assay [4], 92% (active). Moreover, the inhibition (as a rule, the drop in the measured response relative to a control, in per cent) was 29% in assay [2] and 0% in assay [3]. The result in assay [5], in assay [6], in assay [7] and in assay [8] was inactive.
With `O=C(Nc1ccc(N2CCN(C(=O)C=Cc3ccccc3)CC2)c(Cl)c1)c1ccc([N+](=O)[O-])o1`, the growth inhibition in assay [1] is 90% (active); in assay [4] it was 97% (active). For the same compound, the inhibition was 98% (active) in assay [2] and -5% in assay [3]. Moreover, the outcome in assay [5], in assay [6], in assay [7] and in assay [8] was inactive.
Turning to `Cc1cc2nc(/N=C(\N)NC(=O)NC3CCCCC3)nc(C)c2cc1C`, the growth inhibition was 98% (active) in assay [1] and 94% (active) in assay [4]. In addition, the inhibition is 20% in assay [2] and 2% in assay [3]. For the same compound, the result in assay [5], in assay [6], in assay [7] and in assay [8] was inactive.
In the case of `CCN(CC)C(=NCCCCCCN=C(NC(N)=NCc1ccc(Cl)cc1Cl)N(CC)CC)NC(N)=NCc1ccc(Cl)cc1Cl`, the growth inhibition in assay [1] is 99% (active); in assay [4] it was 102% (active). In addition, the inhibition was 16% in assay [2] and -3% in assay [3]. Moreover, the outcome in assay [5], in assay [6], in assay [7] and in assay [8] was inactive.
Take `O=S(=O)(NC1CCN(c2ccnc3cc(Cl)ccc23)C1)c1ccc(C(F)(F)F)cc1` (configuration not stated): the growth inhibition in assay [1] was 98% (active); in assay [4], 100% (active). Besides, the inhibition in assay [2] was 20%; in assay [3], 2%. For the same compound, the outcome in assay [5], in assay [6], in assay [7] and in assay [8] was inactive.
As to `CNc1ccc(CNCc2ccc(-c3ccc(-c4nc5c(C)cccc5[nH]4)s3)cc2)cc1`, the growth inhibition was 94% (active) in assay [1] and 101% (active) in assay [4]. Moreover, the values for the inhibition in assay [2] and in assay [3] were 29% and -5%, respectively. Besides, the result in assay [5], in assay [6], in assay [7] and in assay [8] was inactive.
With `C=C(F)c1sc(CNCCCNc2nc3ccccc3[nH]2)c(C)c1Br`, the figures for the growth inhibition in assay [1] and in assay [4] were 23% and 100% (active), respectively. The results for the inhibition in assay [2] and in assay [3] were 15% and 3%, respectively. The result in assay [5], in assay [6], in assay [7] and in assay [8] was inactive.
On to `CC(C)Oc1ccc(CCCON2C(N)=NC(N)=NC2(C)C)cc1`, for which the growth inhibition was 94% (active) in assay [1] and 96% (active) in assay [4]. Also, the values for the inhibition in assay [2] and in assay [3] were 66% (active) and 0%, respectively. Moreover, the result in assay [5], in assay [6], in assay [7] and in assay [8] was inactive.
Consider `Cc1ccnc2nc(C(=O)Nc3cc(Cl)ccc3N3CCOCC3)nn12`, for which the growth inhibition is 63% (active) in assay [1] and 84% (active) in assay [4]. Further, the inhibition was -4% in assay [2] and -1% in assay [3]. Also, the outcome in assay [5], in assay [6], in assay [7] and in assay [8] was inactive.
With `CN(C)S(=O)(=O)c1ccc(N2C(=O)[C@@H]3[C@H](C2=O)[C@@]2(c4ccccc4)C(=O)[C@]3(c3ccccc3)C(c3ccccc3)=C2c2ccccc2)cc1`, the growth inhibition in assay [1] was 63% (active); in assay [4], 92% (active). In addition, the inhibition in assay [2] is -10%; in assay [3] it was 3%. The outcome in assay [5], in assay [6], in assay [7] and in assay [8] was inactive.
With `CC[C@H](NC(=O)c1c(CN2CCC(N3CCCCC3)CC2)c(-c2ccccc2)nc2cc(O)ccc12)c1ccccc1`, the results for the growth inhibition in assay [1] and in assay [4] were 13% and 94% (active), respectively. For the same compound, the inhibition in assay [2] is 15%; in assay [3], 2%. In addition, the result in assay [5], in assay [6], in assay [7] and in assay [8] was inactive.
As to `O=C(Nc1ccc2nc(-c3ccccc3)[nH]c2c1)c1cc(-c2ccc3c(c2)OCCO3)n[nH]1`, the growth inhibition was 75% (active) in assay [1] and 100% (active) in assay [4]. For the same compound, the inhibition in assay [2] was 58% (active); in assay [3], -2%. Besides, the outcome in assay [5], in assay [6], in assay [7] and in assay [8] was inactive.
On to `Cc1cc(C2CCN(CCCCNC(=O)c3ccc(-c4ccc(C(F)(F)F)cc4)cc3)CC2)c(C)cc1OCC(N)=O`, for which the growth inhibition in assay [1] was 44%; in assay [4], 91% (active). In addition, the inhibition in assay [2] is 34%; in assay [3] it was -7%. The outcome in assay [5], in assay [6], in assay [7] and in assay [8] was inactive.
Turning to `COc1ccc2nc(-c3ccccc3)cc(NN=Cc3ccncc3)c2c1`, the growth inhibition in assay [1] was 27%; in assay [4] it was 99% (active). For the same compound, the inhibition in assay [2] was 14%; in assay [3], -2%. Besides, the result in assay [5], in assay [6], in assay [7] and in assay [8] was inactive.
In the case of `COc1ccc(Cn2cncc2CN(CCC(C)C)C(=O)c2ccc(Cl)nc2Cl)cc1`, the growth inhibition is 61% (active) in assay [1] and 87% (active) in assay [4]. The inhibition in assay [2] was 19%; in assay [3], -1%. The outcome in assay [5], in assay [6], in assay [7] and in assay [8] was inactive.
`COc1ccc(NC(=O)/C=C/c2ccc(-c3ccccc3)cc2)cc1N1CCN(C)CC1`: the growth inhibition is 46% in assay [1] and 90% (active) in assay [4]. Also, the figures for the inhibition in assay [2] and in assay [3] were 21% and 6%, respectively. Besides, the result in assay [5], in assay [6], in assay [7] and in assay [8] was inactive.
As for `COc1ccc2nc(-c3ccccc3)cc(NCCN(C)C)c2c1`, the growth inhibition was 23% in assay [1] and 101% (active) in assay [4]. Moreover, the results for the inhibition in assay [2] and in assay [3] were -1% and -3%, respectively. The outcome in assay [5], in assay [6], in assay [7] and in assay [8] was inactive.
As for `O=C(Nc1ccc(OC(F)(F)F)cc1)NC1CCN(c2ccnc3ccccc23)C1` (configuration not stated), the growth inhibition was 89% (active) in assay [1] and 101% (active) in assay [4]. Further, the inhibition in assay [2] was 25%; in assay [3], 1%. The result in assay [5], in assay [6], in assay [7] and in assay [8] was inactive.
With `Cc1cccc2[nH]c(-c3ccc(-c4ccc(NC(=O)Nc5ccsc5)cc4)s3)nc12`, the growth inhibition in assay [1] was 88% (active); in assay [4], 100% (active). In addition, the inhibition in assay [2] was 74% (active); in assay [3] it was 2%. For the same compound, the result in assay [5], in assay [6], in assay [7] and in assay [8] was inactive.
